ChEMBL document CHEMBL3433997, “St. Jude Leishmania screening dataset” (2016)

How the values were obtained:
Format in all cases: functional
[1] = target: Solute carrier family 2, facilitated glucose transporter member 1 (Homo sapiens) (UniProt P11166); experiment: ST_JUDE_LEISH: Cytotoxicity at 2uM final concentration against transgenic Leishmania Mexicana promastigotes LmGLUT1 that are glucose transport deficient and complemented with the human glucose transporter GLUT1. Activity is measured by DNA content using SYBR green in vitro
[2] = target: Hexose transporter 1 (Plasmodium falciparum) (UniProt O97467); experiment: ST_JUDE_LEISH: Cytotoxicity at 2uM final concentration against transgenic Leishmania Mexicana promastigotes LmPfHT that are glucose transport deficient and complemented with the Plasmodium falciparum hexose transporter. Activity is measured by DNA content using SYBR green in vitro
[3] = target: Glucose transporter (Leishmania mexicana) (UniProt O61059); experiment: ST_JUDE_LEISH: Cytotoxicity at 2uM final concentration against transgenic Leishmania Mexicana promastigotes LmGT2 that are glucose transport deficient and complemented with the L. Mexicana glucose transporter 2. Activity is measured by DNA content using SYBR green in vitro

Chain of Solute carrier family 2, facilitated glucose transporter member 1 (Homo sapiens) (P11166 whole entry): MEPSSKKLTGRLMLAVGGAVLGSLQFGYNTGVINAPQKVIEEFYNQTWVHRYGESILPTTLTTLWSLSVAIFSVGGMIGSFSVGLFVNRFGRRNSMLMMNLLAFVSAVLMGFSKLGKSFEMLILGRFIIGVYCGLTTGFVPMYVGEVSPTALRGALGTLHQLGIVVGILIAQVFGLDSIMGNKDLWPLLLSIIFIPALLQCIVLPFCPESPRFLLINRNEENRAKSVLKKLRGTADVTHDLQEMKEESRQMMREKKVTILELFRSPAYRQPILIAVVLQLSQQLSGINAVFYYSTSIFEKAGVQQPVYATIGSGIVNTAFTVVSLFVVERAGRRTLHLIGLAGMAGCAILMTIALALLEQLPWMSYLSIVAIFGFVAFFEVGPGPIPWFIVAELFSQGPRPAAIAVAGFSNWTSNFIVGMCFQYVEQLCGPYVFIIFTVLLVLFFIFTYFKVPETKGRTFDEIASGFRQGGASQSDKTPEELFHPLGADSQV

SMILES	inhibition [1] [%]	inhibition [2] [%]	inhibition [3] [%]
Cc1nc(-c2cccc(Nc3nccc(NCC(O)c4ccccc4C)n3)c2)cs1 (centres undefined)	2.79	3.57	3.17
O=C(O)c1cccc2c(-c3ccncc3)cccc12	0.79	1.26	1.31
CCCCC(O)c1cc(O)c2c(c1)OC(C)(C)CC2C1=CCN(Cc2ccc3ccccc3c2)CC1 (centres undefined)	-0.53	1.5	0.64
CN1CCN(CCCN(Cc2cccc(-c3ccc(CNCCc4ccccc4)cc3)c2)C(=O)c2cccs2)CC1	4.14	4.22	3.91
O=C(Nc1ccc(-c2cccc(-c3nc4cc(C(F)(F)F)ccc4[nH]3)c2)cc1)c1ccc(=O)[nH]n1	3.7	2.75	2.97
CCNc1cc(C(=O)N[C@@H](Cc2ccccc2)[C@H](O)CNC(C)CCCC(C)C)cc(N2CCCS2(=O)=O)c1 (some centres undefined)	2.83	1.89	2.08
COc1ccc2c(NN=Cc3ccccn3)ccnc2c1	13.7	11.8	11.3
COc1cccc(-c2cc(C(F)(F)F)n3ncc(C(=O)Nc4cc(C)ccc4O)c3n2)c1	2.75	3.89	3.36
Nc1ncc(-c2cc3ccccc3o2)c(N)n1	3.02	2.51	-0.11
Cc1nc(-c2nc(N3CCC(C(N)=O)CC3)ncc2-c2ccsc2)sc1C	8.94	7.69	6.73
CN(CCCCCNC(=O)/C=C/c1ccc(Cl)c(Cl)c1)CCCCc1c[nH]c2ccccc12	0.57	0.62	1.11
O=c1cc(NCCCN(Cc2cc3c(Cl)cc(Cl)cc3[nH]2)Cc2cc3c(Cl)cc(Cl)cc3[nH]2)[nH]c2ccccc12	9.06	9.4	7.31
Cc1cc(NC(=O)Nc2ccc3nc(C)oc3c2)c2cc(Cl)ccc2n1	3.48	2.12	1.38
O=C(c1ccc(O)c(-c2cc(Cl)cc(Cl)c2)c1)N(CCO)CCO	2.23	1.98	3.14
CCc1c(CCNC/C=C/C=C/CNCCc2ccc(OC)c(OC)c2CC)ccc(OC)c1OC	3.5	0.39	1.71
O=C(NC1CC1c1ccccc1)N(CCCn1ccnc1)Cc1csc(-c2ccc(CNCc3ccccc3)cc2)n1 (centres undefined)	1.52	1	3.57
Nc1nccc(-c2ccc3c(/C=C/c4ccccc4)cnc(N)c3c2)n1	18.2	24.5	0.5
CC(=O)Nc1nc(C(=O)Nc2cccc(-c3ccc(-c4nc5cc(F)ccc5[nH]4)cc3)c2)cs1	2.38	1.38	4.22
COc1ccc(CNC2Cc3ccccc3C2)cc1-c1ccc(S(=O)(=O)NCCc2ccccn2)s1	0.76	0.03	2.04
Cc1cc(Nc2ncc(C#N)c(Nc3ccccc3C(N)=O)n2)ccc1N1CCN(C)CC1	79.2	78.8	65.4
CCCCCc1cnc2nc(N)nc(N)c2c1C	13.6	13.5	12.4
COc1ccc(Cl)cc1NC(=O)Nc1ccnc2ccccc12	14.6	13.4	6.32
COc1ccc(-c2ccc(NC(=O)c3cccc(C#N)c3)cc2)cc1CN1CCCN(C)CC1	4.08	2.42	-0.48
COc1ccccc1C(=O)Nc1ccc(Nc2nc(C)cc(N3CCOCC3)n2)cc1	4.83	4.3	5.97
COc1ccc(CNCc2ccc(-c3cccc(-c4nc5ccccc5[nH]4)c3)cc2)cc1	5.98	6.56	2.14

SMILES	inhibition [1] [%]	inhibition [2] [%]	inhibition [3] [%]
O=C(/C=C/c1ccc(C(F)(F)F)cc1)NCCCCCN1CCCN(C(=O)Nc2cccc(Cl)c2)CC1	-0.19	-1.13	1.47
NC(=O)c1ccsc1NC(=O)CNC(c1ccccc1)c1ccc(Cl)cc1 (centres undefined)	6.13	2.82	1.74
Nc1nccc2ccc(Oc3ccncc3)cc12	2.47	3.29	4.2
COc1cc(OC)c(NC(=O)C2c3ccccc3C(=O)N(CC(C)C)C2c2cccs2)cc1Cl (centres undefined)	-4.11	2.33	5.96
COc1ccccc1CCN1CCC(CN(C)Cc2ccc(O)c(Cl)c2)CC1	2.46	5.47	4.27
Oc1ccc(-c2cc(-c3ccc(O)cc3)nc(-c3ccccc3)n2)cc1	2.51	1.53	0.82
O=C(/C=C/c1ccc(Cl)c(Cl)c1)NCCCCCN1CCC(C(=O)Nc2ccc(Cl)cc2)CC1	1.92	0.72	2.78
O=C(Nc1ccc(Cl)c(Cl)c1)Nc1ccc2c(c1)CCNCC2	-0.33	0.96	0.79
Cc1nc2nc(N)nc(N)c2c(C)c1Cc1ccc(O)cc1	-0.09	-2.78	4.5
Nc1ncc(-c2ccc3nccc(-c4ccncc4)c3c2)cc1S(=O)(=O)N1CCCCC1	12.9	11.3	7.55
CCOc1cc(C(C)C)ccc1C1CCN(CCCCNC(=O)c2ccc(NC(=O)c3ccc(Cl)cc3)cc2)CC1	3.78	4.23	2.65
Cc1cc(-c2ccc3c(c2)CC[C@@H](N[C@@H](C)c2ccccc2)C3)cnc1N	4.92	1.71	2.23
CCCN(CCC)S(=O)(=O)c1ccc(C(=O)Nc2nc3ccc(-c4cc(=O)[nH]c(Nc5ccccc5Cl)n4)cc3[nH]2)cc1	4.09	5.1	4.26
CCn1cc(C(=O)O)c(=O)c2cc(F)c(N3CCN(S(=O)(=O)c4ccc(N)cc4)CC3)cc21	0.77	0.41	-4
CC(C)c1ccc(NC(=O)c2ccc(C(=O)NC3CCN(CC4CCCCC4)C3)cc2)cc1 (centres undefined)	3.72	4.18	3.15
CNCC(C)(C)c1nc(-c2ccc(Cl)c(O)c2)c(-c2ccncc2)[nH]1	-1.98	-1.37	-3.28
COc1ccccc1-c1csc(C(=O)NCC2CCN(Cc3ccc(C(C)(C)C)cc3)C2)c1 (centres undefined)	1.44	0.16	0.22
Cc1cc(=NN=Cc2ccc(F)cc2)c2ccc(C(F)(F)F)cc2[nH]1	3	4.59	1.74
CC(=O)CC(=O)N1CCN(c2ccccc2)CC1	-0.36	-0.81	-0.35
COc1ccc2nccc([C@@H](O)CN3CCC(NCc4nc5c([N+](=O)[O-])cccc5[nH]4)CC3)c2c1	2.43	2.99	1.31
O=C(Nc1ccc(-c2nc3cc4ccccc4cc3[nH]2)cc1)c1cccc(Br)c1	3.09	1.07	5.72
Nc1nc(N)c2c(ccc3c2ccn3CCCC(F)(F)F)n1	14.2	20.3	8.28
COc1ccc(CCNC(=O)c2cc3c(=O)n4cccc(C)c4nc3n(C)c2=N)cc1	13.4	10.1	15.2
COc1cccc(CCN(Cc2ccccc2-c2ccc(CNC3CC(C)(C)NC(C)(C)C3)cc2)C(=O)NC2CCCCC2)c1	0.9	0.87	2.67
O=C(c1cnn(-c2ccccc2)c1C(F)(F)F)N1CCN(c2ccnc3cc(Cl)ccc23)CC1	1.81	1.39	2.15

SMILES	inhibition [1] [%]	inhibition [2] [%]	inhibition [3] [%]
Oc1ccc(-c2cc(COc3ccccc3C(F)(F)F)c(C3=CCNCC3)cc2COc2ccccc2C(F)(F)F)cc1	2.69	2.67	-0.12
Cc1sc(NC(=O)c2ccc([N+](=O)[O-])cc2Cl)c(C(N)=O)c1C	2.24	2.08	2.74
Cc1cccc2nc(-c3ccc(-c4ccc(CNCC5CCCO5)cc4)cc3)[nH]c12 (centres undefined)	16.3	14.9	6.42
CCOc1ccc(C(C)NC(=O)Cc2ccccc2F)cc1OCC (centres undefined)	3.49	2.75	-0.15
CCCOc1cc(Cc2cnc(N)nc2N)cc(OC)c1OC	-1.05	-1.9	-0.03
O=C(c1cccc(Cl)c1)N1CCN(c2ccc([N+](=O)[O-])c(NC3CC3)c2)CC1	0.4	2.47	0.25
O=S(=O)(NCCN1CCCC1)c1ccc(-c2ccc(CNC3Cc4ccccc4C3)cc2)cc1	2.13	0.85	-2.78
CCNc1cc(C)nc(Nc2ccc(NC(=O)c3ccccc3Br)cc2)n1	8.09	9.16	4.36
O=C(Nc1cccc(C(F)(F)F)c1)c1cccc(S(=O)(=O)NCC2CCCN(Cc3ccccc3)C2)c1 (centres undefined)	1.71	1.75	1.71
Nc1cccc(CNCc2cccc(-c3cccc(-c4nc5ccccc5[nH]4)c3)c2)c1	-1.07	1.34	-0.53
Cc1ccccc1N1CCN(c2ncc(C(=O)NC3CC3)cc2Cl)CC1	6.45	6.74	5.71
Cc1cc2[nH]c(-c3ccc(C(=O)NCCCN4CCN(c5cccc(Cl)c5)CC4)cc3F)nc2cc1Cl	-0.3	0.43	-0.02
CCN(CC)C(=O)c1cccc(C=Cc2ccc(-c3c(C)[nH]c(C)c(Cl)c3=O)cc2)c1	2.65	2.83	1.56
O=C(NCCCCN1CCN(c2nsc3ccccc23)CC1)c1ccccc1C(=O)NCCCCN1CCN(c2nsc3ccccc23)CC1	2.17	-0.52	-0.08
Cc1cc(OCCCNC(=N)c2ccc3ccccc3c2)c(C(C)C)cc1Cl	2.28	2.39	-0.77
Fc1ccc2[nH]c(-c3ccc(-c4ccc(CNCCN5CCNCC5)cc4)cc3)nc2c1	-0.25	1.53	0.99
CN(C)c1ccc(CN2CCC(CNC(=O)c3cc(-c4cccc(C(F)(F)F)c4)cs3)C2)cc1 (centres undefined)	2.15	1.34	1.72
COCCOc1nc(N)nc2ncc(Cc3cc(OC)ccc3OC)c(C)c12	0.79	0.23	-1.06
Cc1cc(N)c2cc(NC(=O)/C=C/c3ccc([N+](=O)[O-])cc3)ccc2n1	3.11	1.19	0.94
CN(C)CCNCc1nc(-c2ccc3c(Nc4ccc(Cl)cc4F)ccnc3c2)cs1	9.87	8.58	10.1
COc1ccc2nccc([C@@H](O)CN3CCC(NC(=O)COc4nc(SCc5ccc(F)cc5)nc5c4CCC5)CC3)c2c1	1.06	0.81	-3.16
O=C(/C=C/c1ccc(Cl)c(Cl)c1)NCCCCCN1CCCN(C(=O)Nc2cccc(Cl)c2)CC1	0.54	0.75	3.37
CCC(=Cc1cccc([N+](=O)[O-])c1)C(=O)NCC1CCN(c2nc3cc(OC)c(OC)cc3c(=N)[nH]2)CC1	5.64	7.07	6.83
